# Measured values from PubChem BioAssay (NCATS).
# Several values for one entry are separate records, joined by “and”; a condition that tells them apart may be missing. Equal values may be shown once. Records with an inconclusive call do not appear. Activity calls are given as the source filed them. Unless noted, calls come from the whole dose curve; as a rule, active = well fitted curve in the direction sought with a large enough effect; inconclusive = small, poorly fitted or top-dose-only effect, or another doubt; inactive = no such curve, though single readings can be large; an effect the other way counts as inactive or inconclusive.
# Key:
# [1] = qHTS Assay for Identification of Small Molecule Agonists for NFkB Signaling Pathway. (AID 624478);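 note: compounds tested together with TNF alpha at its EC50 of 10 pM; 0% is about no effect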
# Summary of the method: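 Compounds were added with 10 pM TNF alpha (EC50 level) to ME-180 NFkB-bla cells in low-serum Opti-MEM and incubated 5 hrs at 37 C. Beta-lactamase FRET read-out used 405 nm excitation and 460 and 530 nm emission.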
# [2] = Cell Proliferation Assay against the TMD8 Cell Line (AID 651645); settings: TMD8 DLBCL cell line proliferation/viability; at 46.1 µM (top of the series);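 note: cells exposed to compound for 48 h before reading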
# Summary of the method: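 Luminescent ATP read-out (CellTiter-Glo, 15 min RT) after 48 h compound exposure of log-growing TMD8 cells at 37C; percent activity scaled between DMSO as 100% and 9.2 uM bortezomib final as 0%.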
# [3] = Cell Proliferation Assay against the HBL1 Cell Line (AID 651646); settings: HBL1 DLBCL cells; at 46.1 µM (top of the series);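 note: cells exposed to compound for 48 h before reading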
# Summary of the method: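 HBL1, 500 cells/well, RPMI no phenol red + 5% FBS; cpd pinned, 48 h 37C/5% CO2; CellTiter-Glo, 15 min RT, luminescence. % activity: DMSO = 100%, bortezomib 9.2 uM final = 0%.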
# [4] = qHTS Assay for Identification of Small Molecule Antagonists for NFkB Signaling Pathway. (AID 624479; calls by dose curve;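 note: pathway stimulated with TNF alpha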; note: potency is the fitted concentration of half-maximal effect)
# [5] = Cell Proliferation Assay against the TMD8 Cell Line (Caspase readout at 16 hrs) (AID 651712); note: potency is the fitted concentration of half-maximal effect
# Summary of the method: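 Caspase-Glo luminescence after 16 h compound exposure of TMD8 cells, 37 °C, 5% CO2. Medium: RPMI without phenol red, 5% FBS. Normalisation: DMSO = 0%, bortezomib 9.2 uM final = 100%.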
# [6] = Cell Proliferation Assay against the TMD8 Cell Line (Caspase readout at 8 hrs) (AID 651713); note: potency is the fitted concentration of half-maximal effect
# Summary of the method: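 Apoptosis read-out: Caspase-Glo luminescence after 8 h compound exposure of TMD8 lymphoma cells at 37C, 5% CO2. Signals were normalized as percent activity between DMSO and bortezomib (9.2 uM final) controls.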
# [7] = qHTS assay for small molecule agonists of the antioxidant response element (ARE) signaling pathway (AID 651741; active = well fitted activation curve with a large enough effect in the signal ratio; the % refers to the signal ratio; note: potency is the fitted concentration of half-maximal effect); settings: HepG2 ARE-bla reporter, beta-lactamase FRET ratio, 16 h
# Summary of the method: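 Stably integrated ARE-beta-lactamase reporter HepG2 cells; 16 h compound incubation, 37 C; LiveBLAzer FRET substrate 2 h at room temperature; fluorescence intensity.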
Structure (SMILES),outcome [1],viability (% of control) [2],"viability, percent of control [3]",Potency [4],Potency [5],Potency [6],Potency [7]
Fc1cc(-c2cccc3ncc(-c4cnn(C5CCNCC5)c4)nc23)cc(F)c1CN1CCOCC1,inactive,1.53%,2.06%,,,,
O=c1[nH]nc(Sc2ncc([N+](=O)[O-])s2)n1-c1ccc2c(c1)OCCO2,inactive,0.996%,-0.138%,23.7 µM (active),inactive,inactive,
Cc1cnc(Nc2ccc(F)cc2Cl)nc1-c1c[nH]c(C(=O)N[C@H](CO)c2cccc(Cl)c2)c1,inactive,-0.93%,0.107%,,,,
CC[C@H](CO)Nc1nc(NCc2ccccc2)c2ncn(C(C)C)c2n1,inactive,7.77%,55%,,0.935 µM (active),,
O=C(NCCCNc1nc(Nc2cccc(NC(=O)N3CCCC3)c2)ncc1I)c1cccs1,inactive,1.52% and 1.4%,26.8% and 21.3%,9.43 µM (active) and 5.3 µM (active),13.2 µM (active) and 5.9 µM (active),26.4 µM (active) and 29.6 µM (active),
CC(C)(C)c1cc(NC(=O)Nc2ccc(-c3cn4c(n3)sc3cc(OCCN5CCOCC5)ccc34)cc2)no1,inactive,41.9%,30.7%,13.3 µM (active),inactive,inactive,
Nc1ccc(C(=O)c2cc3c(ccc4ccccc43)[nH]2)cc1,inactive,28.2%,14.4%,14.9 µM (active),26.4 µM (active),inactive,
O=C(O)CCCc1c[nH]c2ccccc12,,,,,,,61.1 µM (active)
CC(C)(C)c1cc(C(C)(C)C)c(NC(=O)c2c[nH]c3ccccc3c2=O)cc1O,,5.21%,5.33%,23.7 µM (active),,,
Cc1cn2c(-c3cn[nH]c3)cnc2c(Nc2ccc(C(=O)N3CCNCC3)cc2F)n1,inactive,35.7%,85.6%,,,,
O=C(C=Cc1cccc(S(=O)(=O)Nc2ccccc2)c1)NO,inactive,1.87%,2.01%,,0.935 µM (active),inactive,
CN(C)CCCN=c1c2ccccc2n(C)c2[nH]c(=O)n(C)c(=O)c12,inactive,1.93%,32.9%,,20.9 µM (active),26.4 µM (active),
CC1(O)CC(c2nc(-c3ccc4ccc(-c5ccccc5)nc4c3)c3c(N)nccn23)C1 (stereo not drawn),inactive,2.23%,43%,,26.4 µM (active),inactive,
Cn1cncc1[C@@](N)(c1ccc(Cl)cc1)c1ccc2c(c1)c(-c1cccc(Cl)c1)cc(=O)n2C,inactive,1.01%,1.3%,,,,
CNc1nccc(-c2cccnc2Oc2cc(C(=O)Nc3cccc(C(F)(F)F)c3)ccc2C)n1,inactive,6.17%,25.3%,13.3 µM (active),,inactive,
CC(=O)OCC(=O)[C@@]1(O)[C@H](C)C[C@H]2[C@@H]3C=C(C)C4=Cc5c(cnn5-c5ccccc5)C[C@]4(C)[C@@H]3[C@@H](O)C[C@@]21C,inactive,3.02%,2.93%,,20.9 µM (active),inactive,
CC(=O)SC[C@@H](C)C(=O)N1CCC[C@H]1C(=O)N[C@@H](Cc1ccccc1)C(=O)O,inactive,104%,97.5%,8.41 µM (active),inactive,inactive,
CC(C)=CCCC(C)=CCCC(C)=CCSc1ccccc1C(=O)O,,100%,85.3%,,inactive,inactive,
Cc1cc(Nc2cc(N3CCN(C)CC3)nc(C=Cc3ccccc3)n2)n[nH]1,inactive,9.16%,3.87%,,,inactive,
C[C@@H](Oc1cc(-n2cnc3ccc(CN4CCN(C)CC4)cc32)sc1C(N)=O)c1ccccc1C(F)(F)F,inactive,2.56%,3.16%,inactive,,23.5 µM (active),
Cc1cc(Nc2cc(N3CCN(C)CC3)nc(Sc3ccc(NC(=O)C4CC4)cc3)n2)n[nH]1,inactive,19.5%,27.1%,,,inactive,
COc1cc(=C2C=c3ccccc3=N2)[nH]c1=Cc1[nH]c(C)cc1C,,6.25%,26%,inactive,,inactive,
C1=CCOCc2cc(ccc2OCCN2CCCC2)Nc2nccc(n2)-c2cccc(c2)OCC1,inactive,61.1%,,,,,
C=CC(=O)Nc1cccc(Oc2nc(Nc3ccc(N4CCN(C)CC4)cc3OC)ncc2Cl)c1,inactive,0.697%,2.13%,inactive,,7.43 µM (active),
CCN(CC)CCCCNc1ncc2cc(-c3cc(OC)cc(OC)c3)c(NC(=O)NC(C)(C)C)nc2n1,inactive,3%,7.6%,,inactive,26.4 µM (active),
